According to ChEMBL document CHEMBL3988442, “University of Dundee, Small-Polar-MMV Screening Library” (2021):

biological target: AMP-activated protein kinase, AMPK (Homo sapiens) (UniProt P54646+O43741+P54619+Q9UGJ0+Q9Y478+Q13131+Q9UGI9); experiment: AMP-dependent Kinase enzyme assay. An in vitro enzyme assay that detects ADP turnover that is directly proportional to AMPK activity. This uses naive AMPK that is activated during the assay with MK-8722; assay type: functional; design: scale not given: direction of the effect not stated beside the values; conditions: 30 µM

Compound | Percent Effect [%]
COc1ccnc(CNc2nc(C)nc(C)c2C)c1 | -6.37
CCc1cc(=O)[nH]c(-c2ccc(NC(CO)CC(C)C)nc2)n1 (stereo not given) | 4.58
NC(=O)CC1CCCN(c2cncc(OCc3ccccc3)n2)C1 (stereo not given) | 20.7
CCC(CNC(=O)c1cccc(S(=O)(=O)NC)c1)N1CCCC1 (stereo not given) | 0.599
CC(C(=O)NCCc1ccc2c(c1)OCCO2)n1cncn1 (stereo not given) | -6.97
Cc1cc(CN(C)Cc2csc(-c3cccs3)n2)n[nH]1 | 6.79
Cc1ccc2ncccc2c1CN1CC[C@H](N(C)C)[C@H](CCC(=O)O)C1 | -2.6
CN(Cc1ccncc1)Cc1cnn(-c2ccc(F)cc2)c1 | 11.6
Cc1nc(N)cc(NCc2csc(N(C)C)n2)n1 | -14.5
CSc1ccc(C)c(C(=O)Nc2c(C(N)=O)n[nH]c2C)c1 | 3.27
CNC(=O)Cc1ccc(NC(=O)NCC(C)c2ncc(C)s2)cc1 (stereo not given) | -3.25
CC(NC(=O)c1ccc2c(c1)COC2)c1cccc(N2CCOC2=O)c1 (stereo not given) | 5.03
CS(=O)(=O)N1CCCCC1c1ccc(Nc2cnccn2)nc1 (stereo not given) | 4.25
OCCC1CCN(c2ccnc3ccsc23)C1 (stereo not given) | 1.38
CC(C)c1ccc(S(=O)(=O)NC2CCN(CC(F)(F)F)C2)cc1 (stereo not given) | 8.13
CCc1nc(C)c(CN2CCOC(Cc3cccc4ccccc34)C2)[nH]1 (stereo not given) | -0.756
COc1ccc2cc(C(=O)NCCNc3ccc(C)nn3)[nH]c2c1 | 8.22
Cc1cc(=O)n2nc(Oc3ccc(F)c(F)c3)sc2n1 | -9.97
CNc1nc(C)c(C(=O)N2C[C@@H](C(=O)O)[C@H](C3CC3)C2)s1 | 3.27
CC(C)O[C@H]1CN(C(=O)CCN2CCCCO2)C[C@@H]1O | -7.14
